# Measured values published in PubChem BioAssay (Tox21).
# Records with an inconclusive call do not appear. Active and inactive are the calls of the source. Calls come from the whole dose curve; as a rule, active = well fitted inhibition curve with a large enough effect in the repeat runs; inconclusive = weak or mixed curves, or effect the other way; inactive = no such curve, though single readings can be large or run the other way.
# Assay: qHTS assay to identify small molecule antagonists of the retinoic acid receptor (RAR) signaling pathway (AID 1159552; note: nearly all actives have a fitted effect of over 50% in size)
# Conditions: C3RL4 RARE luciferase reporter, retinol-stimulated, 6 h; series mostly up to 92.4 µM
# From the text: National Center for Advancing Translational Sciences [NCATS]
# NIH Chemical Genomics Center [NCGC]
# U.S. Environmental Protection Agency [EPA]
# National Institutes of Environmental Health Sciences [NIEHS]
# National Toxicology Program [NTP]
# U.S. Food and Drug Administration [FDA]
# All-trans Retinoic acid (atRA) is the potent natural metabolite of retinol and plays an important role in normal embryonic development and maintenance of cellular phenotype in adult animals. atRA is the activating ligand for the retinoic acid receptors (RARs) which form heterodimers with retinoid X receptors (RXRs) on the retinoic acid response element (RARE). Through activation of the RAR/RXRs nuclear receptors, atRA regulates the transcription of a large number of protein-coding genes and regulatory RNAs. Intracellular levels of atRA are controlled by the retinol signaling pathway (RSP) that regulates the biosynthesis and catabolism of atRA to maintain physiological levels. Chemicals that interfere with the RSP can cause abnormal intracellular levels of atRA and therefore are potential developmental toxicants. To assess compounds for the potential adverse effect on embryonic development through interfering with retinol signaling, a cell-based RARE luciferase reporter gene assay was used. C3RL4 cell line (OARSA/CFSAN/FDA, Laurel, MD) was used to screen Tox21 10K compound library for identifying inhibitors of the RSP.
# Tox21 Assay Protocol Summary:
# C3RL4 cells were seeded at 1,000/well in 4 uL of assay medium into white solid 1,536-well tissue culture plates (Greiner Bio-One North America Inc. Monroe, NC) using a Multidrop Combi (Thermo Scientific, Waltham, MA) dispenser. After incubation at 37 C and 5% CO2 for an overnight, 23 nL of compounds dissolved in DMSO, positive control or DMSO only were transferred by a Pintool station (Kalypsys, San Diego, CA). One ul of 1 uM (final concentration) of Retinol was added right after the compound addition by using a Flying Reagent Dispenser (FRD) (Aurora Discovery, San Diego, CA). After 6 hr incubation at 37 C and 5% CO2, 5 uL of Amplite Luciferase reagent (AAT Bioquest Inc. Sunnyvale, CA) was added to each assay plate using an FRD. Luminescence was quantified on a ViewLux plate reader (PerkinElmer, Waltham, MA) after 30 min incubation at room temperature.
# % is set by controls: 0 for no effect and ±100 for the full control effect.
Structure (SMILES),outcome,"activity, negative = inhibition"
CC(C)=CCC/C(C)=C\C#N,inactive,–
CCCOc1ccc(C(=O)OCCN(CC)CC)cc1N,inactive,–
CC(C)(C)OC(=O)c1ccccc1C(=O)O,inactive,–
C[C@H]1COc2c(C3(N)CC3)c(F)cc3c(=O)c(C(=O)O)cn1c23,inactive,–
CN(C)CCc1c[nH]c2ccc(C[C@H]3COC(=O)N3)cc12,inactive,–
O=C1c2ccccc2C(=O)N1CO,inactive,–
O=CN1CCCCC1,inactive,–
CC1=C(O)C(=O)CO1,inactive,–
CC(=O)c1ccc2ccc3ccccc3c2c1,inactive,–
Clc1ccc2c(c1)Nc1ccccc1S2,inactive,–
Cc1cccc(N)n1,inactive,–
NNC(=O)OCc1ccccc1,inactive,–
CCCC(C)C(O)CC (stereo not given),inactive,–
CC(C)(C)C(=O)CC(=O)C(C)(C)C,inactive,–
CN(C)CCC[C@@]1(c2ccc(F)cc2)OCc2cc(C#N)ccc21,inactive,–
N=C(N)S(=O)O,inactive,–
CNCCc1ccccn1,inactive,–
CN(C)c1cc(NC(=O)CNC(C)(C)C)c(O)c2c1C[C@H]1C[C@H]3[C@H](N(C)C)C(=O)C(C(N)=O)=C(O)[C@@]3(O)C(=O)C1=C2O,inactive,–
CCCCN1C(=O)c2ccccc2C1=O,inactive,–
NC[C@H]1O[C@H](O[C@H]2[C@H](O)[C@@H](O[C@H]3O[C@H](CO)[C@@H](O)[C@H](N)[C@H]3O)[C@H](N)C[C@@H]2N)[C@H](N)[C@@H](O)[C@@H]1O,–,-0.0699% [at 19 µM] (inactive)

Structure (SMILES),outcome,"activity, negative = inhibition"
CCCCCCCC(=O)N(C)C,inactive,–
C[n+]1ccccc1/C=N/O,inactive,–
Cc1cc2c(cc1CC(=O)c1sccc1S(=O)(=O)Nc1onc(C)c1Cl)OCO2,inactive,–
CC1(C)C(=O)C(C)(C)C1=O,inactive,–
C=C(C)C(=O)OCCCC,inactive,–
CCCCCCCCCCCCCCCC/C=C/C1CC(=O)OC1=O (stereo not given),inactive,–
CC(C)C(=O)Nc1cccc(C2CN3CCSC3=N2)c1 (stereo not given),inactive,–
CCO[Si](CC(C)C)(OCC)OCC,inactive,–
C/C=C(\C)C(=O)OC/C=C(\C)CCC=C(C)C,inactive,–
Clc1cc(Cl)c(Cl)c(Cl)c1Cl,inactive,–
N#Cc1cc(NC(=O)C(=O)O)c(Cl)c(NC(=O)C(=O)O)c1,inactive,–
CC[N+](C)(CC)CC,inactive,–
Cc1cc(C)c(N)c(Cl)c1,inactive,–
O=C(OOC(=O)c1ccccc1)c1ccccc1,inactive,–
CCOC(=O)CC(C(C)=O)C(C)=O,inactive,–
CCCCN=C(N)N=C(N)N,inactive,–
O=c1c(O)c(O)c1=O,inactive,–
COc1cc(C(=O)NC2CCCNC2)cc(OC)c1OC (stereo not given),inactive,–
C/C(=N\O)c1ccc(OCC(=O)N2CCCCC2)cc1,inactive,–
CC(C)OCCO,inactive,–
